Assay results from PubChem BioAssay AID1345083 (National Center for Advancing Translational Sciences (NCATS), 2018).
Screen size: about 94,000 compounds; about 6,200 (6.6%) were called active. Inconclusive results (about 31%) are left out. The list comes from a sample in which actives are over-represented; it also holds similar structures and randomly drawn compounds. A number with no mark means an inactive call. Calls follow the shape of the dose curve; as a rule, active = well fitted inhibition curve with a large enough effect; inconclusive = small, poorly fitted or top-dose-only effect; inactive = flat fitted curve, though single readings scatter.

experiment: Cytotoxic Profiling in HEK 293 Cell Line of Diverse Libraries Using Quantitative High-Throughput Screening; settings: HEK 293 viability, ATP luminescence (CellTiter-Glo), 48-72 h; series mostly up to 115 µM; activity change, negative = cytotoxicity: at the top concentration; also: nearly all actives have a fitted effect of over 60% in size
How it was run: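 qHTS cytotoxicity; HEK 293, 250 cells/well; compound pinned; 48 or 72 hr, 37 degree Celsius, 5% CO2, 95% humidity; CellTiter-Glo, 10 min RT; luminescence (ATP).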
% is scaled to controls: 0 for no effect and ±100 for the full control effect; potency is read from the fitted curve at half-maximal effect.

SMILES | activity change, negative = cytotoxicity | outcome | Potency
COc1ccc(F)cc1-c1ccc(CN2CCCCC2C(=O)NCc2ccccn2)cc1 (stereo not drawn) |  |  | 25.1 µM (active)
Cc1ccc(-c2cc(C(=O)N3CCOCC3)c3cnn(C)c3n2)c(C)c1 |  | inactive | 
CCOc1ccccc1CN1CCCOCCNC(=O)CC1 | 4.71% |  | 
COc1cc2c(cc1C(=O)N1CCC3(CCCN(C)C3=O)C1)CCC2 (stereo not drawn) | -14% |  | 
CNc1ncc(C(=O)N[C@@H]2COCC[C@@H]2OCc2c(C)noc2C)cn1 | -16.4% |  | 
O=C(c1ccn[nH]1)N1CCC[C@H](n2c(=O)n(CC3CC3)c3cccnc32)C1 | -3.78% |  | 
C=CCNC(=O)c1cn2c(n1)CN(C(=O)c1ccccc1F)CC2 |  | inactive | 
C[C@H]1[C@@H]2[C@@H](O)C([C@H](C)C(=O)NCCN3CCOCC3)CC[C@@]2(C)CC[C@@H]1NC(=O)c1ccccc1 (stereo partly drawn) | -4.94% |  | 
COc1ccc(-c2noc(CN3CCCC(C(=O)c4cccnc4)C3)n2)c(OC)c1OC (stereo not drawn) | -24.8% |  | 
CN(C)CCN(C)C(=O)c1ccc2c(c1)NC(C)(COc1ccc3[nH]ccc3c1)CO2 (stereo not drawn) |  |  | 112 µM (active)
COc1cc(OC)c(NC(=O)N2CCCC2c2nncn2C2CCCC2)cc1Cl (stereo not drawn) | -4.17% |  | 
Cc1ccc(CNC(=O)c2ccc3c(c2)N(C)C2CCCCN2C3=O)cc1C (stereo not drawn) | -7.81% |  | 
CC1CCN(c2ccc(CNC(=O)CN3CCCc4nc(C5CC5)ncc4C3=O)cc2)CC1 |  | inactive | 
CN1C[C@@H](NC(=O)COc2ccccc2)C[C@H]1c1nc(-c2ccc3c(c2)OCO3)no1 |  |  | 100 µM (active)
CCCN(CC1CCOC1)C(=O)Nc1cc(C)ccc1OC (stereo not drawn) | 4.73% |  | 
CC(C)(C)C(=O)Nc1cc(C2CC2)nn1-c1ccccc1 | 0.126% [at 172 µM] |  | 
CC(C)c1nnc(C2CN(C(=O)c3ccc4ccccc4n3)CC23CCOCC3)o1 (stereo not drawn) | -0.559% |  | 
CC(=O)NC[C@@H]1C=C(C)[C@H](CC(=O)N2CCCC2)C[C@H]1C(C)C | 3.61% [at 172 µM] |  | 
NS(=O)(=O)c1ccc(F)c(C(=O)N[C@@H]2c3ccccc3C[C@@H]2O)c1 | -0.467% |  | 
COCC(=O)N(C1CCOCC1)C1CCN(S(=O)(=O)c2ccc(F)c(F)c2)CC1 | -11% |  | 
COc1ccccc1-c1cccc(CN2CCCC(C(=O)NCC3CC3)C2)c1 (stereo not drawn) |  |  | 39.8 µM (active)
Cc1ccc(OCC(=O)NCc2cccnc2N2CCOCC2)cc1 | -16.7% |  | 
O=C(NCCc1ccccc1)c1ccc2oc(-c3cccnc3)nc2c1 | -15.5% |  | 
CC(C)C[C@@H]1N[C@H](C(=O)NCc2ccc(F)cc2)Cc2cn(C)c3cccc1c23 |  |  | 70.8 µM (active)

SMILES | activity change, negative = cytotoxicity | outcome | Potency
CN1CC(C(=O)NCc2ccccc2)NC1=O (stereo not drawn) |  | inactive [at 172 µM] | 
Cc1ccc(S(=O)(=O)Cc2noc([C@@H]3C[C@@H](O)CN3Cc3cccs3)n2)cc1 | -16.9% [at 172 µM] |  | 
CC[C@H]1CN(S(C)(=O)=O)CC[C@H]1CC(=O)NCc1cccc2ccccc12 | -26% [at 172 µM] |  | 
c1ccc2c(c1)CNC1(CCN(Cc3cccc4ccccc34)CC1)CO2 |  |  | 79.4 µM (active)
Cc1nc(CCNC(=O)C2CCCN(c3nc(-c4ccccc4)nc4c3CCC4)C2)n[nH]1 (stereo not drawn) | -3.49% |  | 
CCNC(=O)[C@@H]1C[C@H](n2cc(CN(C)C(=O)OC)nn2)CN1 |  | inactive | 
COc1ccc(S(=O)(=O)N2[C@@H]3CC[C@H]2CC(NC(=O)c2ccncc2)C3)cc1 (stereo partly drawn) | -14.8% |  | 
CCc1ccc(CNC(=O)C2c3ccccc3CC(=O)N2C(C)C)cc1 (stereo not drawn) | -27.9% |  | 
COC(=O)N1CCN2C[C@@H](C(N)=O)[C@H](c3ccccc3)[C@H]2C1 | -27.2% |  | 
Cc1nn2c(c1-c1ccccc1C(C)C)N(C(=O)c1cnccn1)CCC2 | -10.1% [at 172 µM] |  | 
O=C(NCc1ccncc1)C1CCN(C(=O)N2CC3CC(C2)[C@H]2CCCC(=O)N2C3)CC1 (stereo partly drawn) | 6.44% |  | 
COc1ccc(C(=O)N2CCCC(n3cc(-c4nc(C5CC5)no4)nn3)C2)cc1 (stereo not drawn) |  | inactive | 
N#Cc1cccc(-c2c(C(=O)NCc3ccc(F)cc3)nc3sccn23)c1 | -4.66% [at 172 µM] |  | 
COCCNC(=O)CN1C(=O)NC2(CCC(C(C)(C)C)CC2)C1=O (stereo not drawn) | -19.9% |  | 
Cc1ccc(-c2nc(C3CC(=O)N(c4ccc(Cl)cc4)C3)no2)cc1C (stereo not drawn) |  | inactive | 
CNC(=O)CN(C)C(=O)[C@@H]1CN(c2ncccn2)C[C@H]1COC | -1.47% |  | 
O=C1CC(c2ccccc2)N(C(=O)CNC(=O)c2cnccn2)CCCCCCN1 (stereo not drawn) | -3.36% |  | 
O=C(c1ccc(CO)o1)N1CCC2(CC1)[C@H](O)C[C@@H]2OCCO | -5.07% |  | 
O=C1NCCCCCCN(S(=O)(=O)c2cccs2)[C@H]2CCCC[C@@H]12 | -15% |  | 
O=C(NC1CCCCC1)C1CN(S(=O)(=O)c2cccc(Cl)c2)CC12CCOCC2 (stereo not drawn) | -15.6% |  | 
O=[S+]([O-])(c1cccs1)N1CCN(c2nccc(Nc3ccccc3F)n2)CC1 |  |  | 35.5 µM (active)
CNC(=O)C1CCCCN1Cc1ccc(-c2cccs2)cc1 (stereo not drawn) |  |  | 28.2 µM (active)
CCCN1C(=O)[C@H]2CC[C@@H]1CN(C(=O)c1nc(-c3ccccc3)[nH]c1C)C2 | 1.99% |  | 
CN(C)C[C@@H]1CN(c2ncccn2)C[C@H]1NC(=O)c1cc(Cl)ccc1F | 2.99% |  | 

SMILES | activity change, negative = cytotoxicity | outcome | Potency
COc1cccc(NC(=O)N[C@H]2CCN(C(=O)C=C(C)C)[C@@H]2C(=O)N[C@@H](Cc2cccs2)C(N)=O)c1 | -0.217% |  | 
CNC(=O)[C@@H]1CN(C(=O)Cn2c(=O)oc3ccccc32)C[C@H]1c1n[nH]c(C)n1 | 3.76% |  | 
O=C(CN1C(=O)NC2(CCOCC2)C1=O)Nc1cccc(Br)c1 | -9.49% |  | 
O=C(Nc1cccn2nc(C3CCC3)nc12)c1cccc(F)c1 |  |  | 39.8 µM (active)
O=S(=O)(Cc1cccc(F)c1)N1CCC(C2CCNC2)CC1 (stereo not drawn) | -18.2% |  | 
Cc1ccc(N2Cc3c(NCC4CC4)ncnc3N(C)CC2=O)cc1 | -6.31% [at 172 µM] |  | 
Oc1ccccc1CN1CCOC[C@H]1c1ncc(-c2ccc(C(F)(F)F)cc2)[nH]1 |  |  | 70.8 µM (active)
CN(Cc1cccnc1)C1CN(C(=O)c2ccnn2C)C1 | -5.32% |  | 
CCOc1ccc(-c2cc3c(=O)n(CCNC(=O)c4ccc(OC)cc4C)ccn3n2)cc1 | -42.3% |  | 
CC1=C[C@@H](CN(C)CCc2ccccn2)[C@H](C(C)C)C[C@H]1Cc1nnc(-c2ccccc2F)o1 |  |  | 44.7 µM (active)
CCc1cccc(NC(=O)Cn2c(=O)c(-c3noc(CC)n3)c3n(c2=O)CCCC3)c1 | 1.18% |  | 
CC(C)CNC(=O)c1nc2sccn2c1-c1ccncc1 |  | inactive [at 172 µM] | 
COc1ccc(NC(=O)O[C@@H]2CO[C@H]3[C@@H]2OC[C@@H]3NC(=O)NC2CCCCC2)cc1 | -27.6% [at 172 µM] |  | 
C#CCNC(=O)CC[C@H]1CNC(=O)[C@@H]2[C@@H](CCN2Cc2ccc(N(C)C)cc2)N1C | -24.8% [at 172 µM] |  | 
O=C(c1ccc(F)cc1F)N1CCN(c2cc(-c3ccc(Cl)cc3)[nH]n2)CC1 |  |  | 39.8 µM (active)
CC(C)c1noc(-c2cn(C3CCN(C(=O)c4ccc(N(C)C)cc4)C3)nn2)n1 (stereo not drawn) |  |  | 31.6 µM (active)
O=C(C1CCN([S+](=O)([O-])c2cccc(C(F)(F)F)c2)CC1)N1CCC(N2CCCC2=O)CC1 | -5.24% |  | 
O=C(NCc1ccccc1-n1cncn1)C1CC(=O)N(Cc2ccccn2)C1 (stereo not drawn) | -7.73% |  | 
COc1ccccc1-c1cccc(C(=O)N2CCC[C@H]2C(=O)N(C)C)c1 | -0.487% |  | 
O=C1CCN(C(=O)C2CCN(S(=O)(=O)Cc3ccccc3)CC2)CCCCCCN1 | -1.97% |  | 
COCC(=O)N1CCCN(Cc2ccncc2)C(c2ccccc2)CC(=O)NCC1 (stereo not drawn) |  | inactive | 
CCC(C)NC(=O)N1CCC(CCOC)(NS(C)(=O)=O)CC1 (stereo not drawn) | -7.52% |  | 
COc1ccc(OC)c(S(=O)(=O)N2CCC(CC(=O)NCc3ccccc3)C2)c1 (stereo not drawn) |  | inactive | 
O=C(Cc1cccc(Cl)c1)N1CCC2(CN[S+](=O)([O-])c3cccnc3O2)C1 (stereo not drawn) |  | inactive | 

SMILES | activity change, negative = cytotoxicity | outcome | Potency
COc1cccc(CC(=O)N[C@@H]2C[C@H](Cn3cc(C4CC4)nn3)[C@@H](O)[C@H]2O)c1 |  | inactive [at 172 µM] | 
O=C1CCC2(CCCN(C(=O)c3ccc(F)cc3)C2)CN1CCc1cnc[nH]1 (stereo not drawn) | -7.95% |  | 
CC1=C[C@@H](CN(CC2CC2)CC2CC2)[C@H](C(C)C)C[C@H]1Cc1nc2c(C)cccc2[nH]1 |  |  | 89.1 µM (active)
O=C(Nc1ccc(F)cc1)c1cn2cc(-c3ccc(C(F)(F)F)cc3)sc2n1 | -0.955% |  | 
O=C1CCN(C(=O)C2COc3ccccc3O2)CCOCCN1 (stereo not drawn) | -13.6% |  | 
COc1cccc(-c2ccc(CN3CCCC3C(=O)NC3CCCCC3)cc2)c1 (stereo not drawn) |  |  | 44.7 µM (active)
O=C(Cn1nc2n(c1=O)CCCCC2)N1CCc2ccccc21 | 12.5% |  | 
COCC(=O)NC[C@@H]1C=C(C)[C@H](CC(=O)Nc2ccccn2)C[C@H]1C(C)C | -20.1% [at 172 µM] |  | 
COc1ccc(CN2CCC3(COc4ncccc4[S+](=O)([O-])N3)C2)cc1 (stereo not drawn) | -6.89% |  | 
N#Cc1ccc(CN2CC3CCC(C2)N3c2ccc(C(F)(F)F)cc2)cc1 | 1.8% |  | 
O=C(NCc1ccc(F)c(F)c1)C1CCCN(Cc2cccc(-c3cccs3)c2)C1 (stereo not drawn) |  |  | 5.62 µM (active)
COc1ccc(C(=O)N2CCCN(C(=O)C3CC3)C(c3ccccc3)CC(=O)NCC2)cn1 (stereo not drawn) |  | inactive | 
Cc1cccc(OCCc2noc(C3CCCN(Cc4ccccc4C#N)C3)n2)c1 (stereo not drawn) |  |  | 89.1 µM (active)
CN(C)c1cccc(Nc2cc3c(cn2)NCCN(Cc2ccccc2)C3)c1 |  |  | 63.1 µM (active)
Cc1ccccc1CN1CCC2(C1)C(=O)N(C)C(=O)N2C (stereo not drawn) | -6.62% |  | 
CCC(=O)N1CCC(CC(=O)N2CCOCC2)C1 (stereo not drawn) | 7.81% |  | 
O=C(N[C@@H]1C[C@H](Cn2cc(-c3cccnc3)nn2)[C@@H](O)[C@H]1O)c1ccccc1 | 4.8% |  | 
CCCNC(=O)N(C1CCOCC1)C1CCN(C(=O)c2ccc(F)c(F)c2)CC1 | 12.2% |  | 
CC(C)(C)c1cc(CC2(NCc3ccc(C#N)cc3)COC2)no1 | -28.2% [at 172 µM] |  | 
CCOc1cc(C)c(CN2C[C@@H](CN(C)C)C[C@H](CO)C2)cc1C(C)C |  |  | 35.5 µM (active)
Cc1cccc(CNC(=O)C2Cn3cccc3C(=O)N2CC(C)C)c1 (stereo not drawn) | -18.7% |  | 
